According to PubChem BioAssay (NCI):
Where “and” joins values, the source holds several entries; their conditions need not be identical. Equal values may be shown once. This is part of a sample that, as a whole, favours compounds with a hit. Of some 83,000 tested, about 20% had one in any assay.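 Treatment: one concentration, 48 hours, 96-well format. Scoring: percent growth, with anything below 10 considered active.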 Calls of active or inactive are those of the source.

Legend:
Experiment in all cases: NCI-60 one-dose screen, 48 h (100 = growth as untreated, 0 = no growth, -100 = all killed)
Conditions in all cases: 10 µM unless noted
SR leukemia = tested on: SR leukemia
RPMI-8226 leukemia = tested on: RPMI-8226 leukemia
OVCAR-8 ovarian = tested on: OVCAR-8 ovarian
OVCAR-5 ovarian = tested on: OVCAR-5 ovarian
OVCAR-4 ovarian = tested on: OVCAR-4 ovarian
SK-OV-3 ovarian = tested on: SK-OV-3 ovarian
IGROV1 ovarian = tested on: IGROV1 ovarian
OVCAR-3 ovarian = tested on: OVCAR-3 ovarian
HS 578T breast = tested on: HS 578T breast
NCI/ADR-RES ovarian = tested on: NCI/ADR-RES ovarian

Measured: growth

O=C(NCc1cccnc1)/C(=C\c1ccc(Br)cc1)S(=O)(=O)c1ccccc1
inactive: SR leukemia 55.9% | RPMI-8226 leukemia 26.7% | SK-OV-3 ovarian 10.2% | HS 578T breast 14.9%
active: OVCAR-8 ovarian 3.01% | OVCAR-5 ovarian -41.3% | OVCAR-4 ovarian 0.235% | IGROV1 ovarian -11.3% | OVCAR-3 ovarian -96.7% | NCI/ADR-RES ovarian 2.59%

COc1ccc(C(CC(=O)c2ccc3c(c2)OCO3)C(=O)O)cc1OC (stereo unspecified)
inactive: SR leukemia 116% and 90.8% | RPMI-8226 leukemia 103% and 96.1% | OVCAR-8 ovarian 107% and 106% | OVCAR-5 ovarian 118% and 99.9% | OVCAR-4 ovarian 132% and 108% | SK-OV-3 ovarian 113% and 105% | IGROV1 ovarian 131% and 106% | OVCAR-3 ovarian 119% and 102% | HS 578T breast 94.8% and 121% | NCI/ADR-RES ovarian 106% and 98.5%

COc1ccc(C(c2cc(OC)c(OC)c(OC)c2)n2ccnc2)cc1O (stereo unspecified)
active: SR leukemia 8.48% | OVCAR-3 ovarian -9.52%
inactive: RPMI-8226 leukemia 18.9% | OVCAR-8 ovarian 10.3% | OVCAR-5 ovarian 71.1% | OVCAR-4 ovarian 73.6% | SK-OV-3 ovarian 21.8% | IGROV1 ovarian 36.4% | HS 578T breast 29.1% | NCI/ADR-RES ovarian 12.1%

CC12CCC(C(=O)CC1=O)C2(C)C (stereo unspecified)
inactive: SR leukemia 122% and 93% | RPMI-8226 leukemia 101% and 94.2% | OVCAR-8 ovarian 103% and 99.5% | OVCAR-5 ovarian 101% and 106% | OVCAR-4 ovarian 101% | SK-OV-3 ovarian 104% and 105% | IGROV1 ovarian 110% and 104% | OVCAR-3 ovarian 105% and 106% | HS 578T breast 108% and 120% | NCI/ADR-RES ovarian 111% and 103%

COc1ccc(-c2c[nH]c(C(=O)O)c2-c2cc(OC)c(OC)c(OC)c2)cc1
inactive: SR leukemia 18.7% | RPMI-8226 leukemia 36% | OVCAR-8 ovarian 51.4% | OVCAR-5 ovarian 80.6% | OVCAR-4 ovarian 49.9% | SK-OV-3 ovarian 53.2% | IGROV1 ovarian 54.8% | NCI/ADR-RES ovarian 24.2%
active: OVCAR-3 ovarian -2.04% | HS 578T breast 9.64%

CC/C(=C(/c1ccc(Cl)cc1)c1ccc(OCCN2CCOCC2)cc1)c1ccccc1
inactive: SR leukemia 85.1% | RPMI-8226 leukemia 80.3% | OVCAR-8 ovarian 91.6% | OVCAR-5 ovarian 100% | OVCAR-4 ovarian 100% | SK-OV-3 ovarian 116% | IGROV1 ovarian 108% | OVCAR-3 ovarian 96% | HS 578T breast 99.2% | NCI/ADR-RES ovarian 103%

O=C1c2cccc3cccc(c23)C(=O)N1N1C(=O)c2cccc3c(N4CCNCC4)ccc(c23)C1=O
inactive: RPMI-8226 leukemia 68.8% | OVCAR-8 ovarian 82.6% | OVCAR-5 ovarian 121% | OVCAR-4 ovarian 116% | SK-OV-3 ovarian 104% | IGROV1 ovarian 91.2% | OVCAR-3 ovarian 101% | HS 578T breast 85.9% | NCI/ADR-RES ovarian 82.6%
active: SR leukemia -6.4%

O=C(NCCCN1CCCCC1)c1ccc(-c2nc3ccc4[nH]ncc4c3c3c2CCCC3)cc1
active: SR leukemia -18.3%
inactive: RPMI-8226 leukemia 29.9% | OVCAR-8 ovarian 62% | OVCAR-5 ovarian 94.6% | OVCAR-4 ovarian 54.3% | SK-OV-3 ovarian 24.9% | IGROV1 ovarian 29.2% | OVCAR-3 ovarian 67.5% | NCI/ADR-RES ovarian 85.2%

N#C/C(=C\c1ccccc1Cl)c1cc2ccccc2[nH]1
inactive: SR leukemia 60% | RPMI-8226 leukemia 77.1% | OVCAR-8 ovarian 96.4% | OVCAR-5 ovarian 95.8% | OVCAR-4 ovarian 96.4% | SK-OV-3 ovarian 76.3% | IGROV1 ovarian 84.7% | OVCAR-3 ovarian 101% | NCI/ADR-RES ovarian 95.5%

N=C1/C(=C2\NC3C=CC=CC3S2)C(c2ccc(Cl)cc2)C2C(=O)N(c3ccccc3)C(=S)N12 (stereo unspecified)
inactive: SR leukemia 105% | RPMI-8226 leukemia 103% | OVCAR-8 ovarian 99.1% | OVCAR-5 ovarian 106% | OVCAR-4 ovarian 101% | SK-OV-3 ovarian 105% | IGROV1 ovarian 92.8% | OVCAR-3 ovarian 106% | NCI/ADR-RES ovarian 95.8%

C#CCOc1cccc(Nc2ncc3ncn(C4CCN(C(=O)CCl)C4)c3n2)c1 (stereo unspecified)
inactive: RPMI-8226 leukemia 44.1% [6.25 µM] | OVCAR-8 ovarian 51.7% [6.25 µM] | OVCAR-5 ovarian 53.3% [6.25 µM] | OVCAR-4 ovarian 36.3% [6.25 µM] | SK-OV-3 ovarian 73.4% [6.25 µM] | NCI/ADR-RES ovarian 78% [6.25 µM]
active: SR leukemia -1.16% [6.25 µM] | IGROV1 ovarian 1% [6.25 µM] | OVCAR-3 ovarian -6.2% [6.25 µM]

COC(=O)/C=C1/SC(=Nc2ccc([N+](=O)[O-])cc2)N(CCc2c[nH]c3ccccc23)C1=O
inactive: OVCAR-8 ovarian 42% | OVCAR-5 ovarian 112% | OVCAR-4 ovarian 66.2% | SK-OV-3 ovarian 105% | IGROV1 ovarian 62% | OVCAR-3 ovarian 43.1% | NCI/ADR-RES ovarian 66.9%
active: SR leukemia 1.73% | RPMI-8226 leukemia 2.18%

CCOC(=O)C1=C(C)NC(=O)NC1c1c(Cl)n(-c2ccccc2)c2ccccc12 (stereo unspecified)
inactive: SR leukemia 68.6% | RPMI-8226 leukemia 68.4% | OVCAR-8 ovarian 85.6% | OVCAR-5 ovarian 84.7% | OVCAR-4 ovarian 96% | SK-OV-3 ovarian 85.9% | IGROV1 ovarian 66.1% | OVCAR-3 ovarian 69.2% | HS 578T breast 76.1% | NCI/ADR-RES ovarian 85%

COC(=O)[C@H]1Cc2c([nH]c3ccccc23)[C@@H](c2cccs2)N1
inactive: SR leukemia 108% | RPMI-8226 leukemia 103% | OVCAR-8 ovarian 104% | OVCAR-5 ovarian 102% | OVCAR-4 ovarian 102% | SK-OV-3 ovarian 102% | IGROV1 ovarian 101% | OVCAR-3 ovarian 111% | NCI/ADR-RES ovarian 106%

N=C(N)c1ccc(-c2ccc(-c3ccc(F)cc3)s2)nc1
inactive: OVCAR-8 ovarian 68.9% | OVCAR-5 ovarian 77.6% | OVCAR-4 ovarian 79.7% | SK-OV-3 ovarian 86.3% | IGROV1 ovarian 65.7% | OVCAR-3 ovarian 76.9% | NCI/ADR-RES ovarian 93.5%
active: SR leukemia 3.85% | RPMI-8226 leukemia 5.51%

COc1cc2cc(NCc3ccncc3)nc(C)c2cc1OC
inactive: SR leukemia 70.9% | RPMI-8226 leukemia 106% | OVCAR-8 ovarian 91.5% | OVCAR-5 ovarian 80.7% | OVCAR-4 ovarian 94.4% | SK-OV-3 ovarian 77.6% | IGROV1 ovarian 113% | OVCAR-3 ovarian 107% | NCI/ADR-RES ovarian 97.2%

CCOc1ccc(N2C(N)=NC(N)=NC2(C)C)cc1
-4.32% (active) and 90% (inactive): RPMI-8226 leukemia
-35.8% (active) and 107% (inactive): OVCAR-3 ovarian
9.74% (active) and 101% (inactive): NCI/ADR-RES ovarian
inactive: OVCAR-8 ovarian 25.8% and 91.2% | OVCAR-5 ovarian 55.6% and 100% | OVCAR-4 ovarian 42.4% and 108% | SK-OV-3 ovarian 15.7% and 80.1% | IGROV1 ovarian 45.7% and 80.8%
5.52% (active) and 92.7% (inactive): SR leukemia

O=S(=O)(O)c1ccc(N=Nc2ccc(N=Nc3cccc4ccccc34)c(S(=O)(=O)O)c2)cc1
inactive: SR leukemia 99.4% | RPMI-8226 leukemia 108% | OVCAR-8 ovarian 101% | OVCAR-5 ovarian 103% | OVCAR-4 ovarian 93.2% | SK-OV-3 ovarian 85.4% | IGROV1 ovarian 96.3% | OVCAR-3 ovarian 103% | NCI/ADR-RES ovarian 103%

O=C(Nc1ccc2ncsc2c1)c1csc(Nc2ccc3[nH]ncc3c2)n1
active: OVCAR-3 ovarian 8.38%
inactive: SR leukemia 29.1% | RPMI-8226 leukemia 13.6% | OVCAR-8 ovarian 45.7% | OVCAR-5 ovarian 78.6% | OVCAR-4 ovarian 74.8% | SK-OV-3 ovarian 52.9% | IGROV1 ovarian 59.1% | NCI/ADR-RES ovarian 56.9%

C/C(=C(\c1ccc(OCCN2CCOCC2)cc1)c1ccc(OC(=O)C2CCCCC2)cc1)c1ccc(Cl)cc1
inactive: SR leukemia 94.2% | RPMI-8226 leukemia 44.8% | OVCAR-8 ovarian 101% | OVCAR-5 ovarian 95.6% | OVCAR-4 ovarian 111% | SK-OV-3 ovarian 96.6% | IGROV1 ovarian 103% | OVCAR-3 ovarian 97% | NCI/ADR-RES ovarian 98%

COc1ccc2c(c1)oc1c(C)c3c(c(C)c12)C(=O)N(Nc1ccccc1)C3=O
inactive: SR leukemia 104% | RPMI-8226 leukemia 112% | OVCAR-8 ovarian 104% | OVCAR-5 ovarian 92% | OVCAR-4 ovarian 100% | SK-OV-3 ovarian 92% | IGROV1 ovarian 102% | OVCAR-3 ovarian 105% | HS 578T breast 105% | NCI/ADR-RES ovarian 112%

N#CC(Cc1cccc2ccccc12)c1cc2ccccc2[nH]1 (stereo unspecified)
inactive: SR leukemia 99.2% | RPMI-8226 leukemia 72.3% | OVCAR-8 ovarian 87.7% | OVCAR-5 ovarian 89% | OVCAR-4 ovarian 95.1% | SK-OV-3 ovarian 84.1% | IGROV1 ovarian 86.4% | OVCAR-3 ovarian 89.7% | NCI/ADR-RES ovarian 87.2%

CCNC(=S)n1nc(SC)c(C(=O)OCC)c1N
inactive: SR leukemia 89.2% | RPMI-8226 leukemia 110% | OVCAR-8 ovarian 110% | OVCAR-5 ovarian 84.8% | OVCAR-4 ovarian 96.7% | SK-OV-3 ovarian 94% | IGROV1 ovarian 90.6% | OVCAR-3 ovarian 97.7% | HS 578T breast 110% | NCI/ADR-RES ovarian 94.8%

CN(C)CCN1C(=O)c2c(c3c4ccccc4n4c3c3c2c2ccccc2n3C2CC(O)C(O)C4(C)O2)C1=O (stereo unspecified)
active: SR leukemia 5.57%
inactive: RPMI-8226 leukemia 18.5% | OVCAR-8 ovarian 25.3% | OVCAR-5 ovarian 55.6% | OVCAR-4 ovarian 29.3% | SK-OV-3 ovarian 25.3% | IGROV1 ovarian 16.5% | OVCAR-3 ovarian 41.4% | HS 578T breast 41.7% | NCI/ADR-RES ovarian 54.5%

Cc1n(Cc2ccc3ccccc3c2)c(Cl)c(Cl)[n+]1Cc1ccc2ccccc2c1
inactive: OVCAR-8 ovarian 19.1% | OVCAR-5 ovarian 51.1% | SK-OV-3 ovarian 65.5% | NCI/ADR-RES ovarian 98.8%
active: SR leukemia 6.73% | RPMI-8226 leukemia -16.8% | OVCAR-4 ovarian 3.21% | IGROV1 ovarian -8.24% | OVCAR-3 ovarian 5.54%

COc1ccc2c(c1)c(C(=O)c1nc(-c3cn(C)c4ccccc34)no1)cn2C
inactive: SR leukemia 44.7% | RPMI-8226 leukemia 93.6% | OVCAR-8 ovarian 97.9% | OVCAR-5 ovarian 107% | OVCAR-4 ovarian 95.8% | SK-OV-3 ovarian 84.5% | IGROV1 ovarian 86.5% | OVCAR-3 ovarian 109% | HS 578T breast 88.2% | NCI/ADR-RES ovarian 94.3%
